The values below come from PubChem BioAssay.

Records with an inconclusive call do not appear. Active and inactive are the calls of the source. How the calls were made is not given here.

Experiment [1] can be described thus: protection against mutant huntingtin cytotoxicity, PC12 cells, LDH release (AID 1610). The settings on record: PC12 mutant huntingtin toxicity, final LDH at 4 uM, stronger effect = lower value.
Experiment [2] is described as follows: enhancers of glutamate uptake in motor neurons, MN-1 cell line (AID 1612).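 Further: tested at 1 µM final; 0% = mean of DMSO vehicle wells on each plate; positive means more glutamate uptake than control and negative means less.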 The note with it: MN-1 motor neuron cells, stronger effect = higher value.
Experiment [3] is described as follows: suppressors of polyglutamine aggregation in yeast, 75Q-TubH (AID 1616). The note with it: S. cerevisiae 75Q-TubH polyglutamine aggregation suppression; stronger effect = higher value.
Experiment [4] can be described thus: hESC survival regulators, cell-based (AID 493140).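 Further: cells exposed to compounds for four days before counting.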 The note with it: human embryonic stem cell survival screen; stronger effect = higher value.
A short description of experiment [5]: reducers of polyQ inclusions in PC12 cells, cell-based, NGF-treated PC12, GFPQ80 (AID 1614).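 Further: lower means fewer inclusions and 0 means no inclusions at all.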 The note with it: PC12 NGF-treated GFP-polyQ80 inclusion reduction.
Experiment [6] is described as follows: circadian clock period modulators, cell-based, LOPAC library, luminescence reporter (AID 2774).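 Further: values are relative to mean of DMSO wells on each plate.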 The note with it: circadian reporter cells, at 7 µM, actives lie on both sides.

`CCN(CC)CCNc1ccc(CO)c2sc3ccccc3c(=O)c12`: in experiment [1], the normalised LDH release was determined as 0.8. The glutamate uptake change in experiment [2] was found to be 14.7%. Besides, the aggregation suppression score in experiment [3] is 0.977. For the same compound, the survival in experiment [4] is 1.33 (inactive).
As for `Cc1cc(=O)[nH]c(=S)[nH]1`, the glutamate uptake change in experiment [2] amounted to 14.6%. This compound also returned an inclusion score in experiment [5] of 2. The same compound had an aggregation suppression score in experiment [3] of 1.02.
The corresponding values for `O=C(O)c1cc(=O)c2ccccc2o1` are 2.44%, 2 and 1.45.
In the case of `O=NN(CCCl)C(=O)NCCCl`, the normalised LDH release in experiment [1] was 0.621. Further, the glutamate uptake change in experiment [2] worked out at 5.94%. In experiment [3], this compound came in with an aggregation suppression score of 0.185. In addition, the period change in experiment [6] is 0.115 h (inactive).
For the compound `COc1ccc(NS(=O)(=O)c2ccc(N)cc2)nn1`, in experiment [2], the glutamate uptake change was 8.78%. Besides, the inclusion score in experiment [5] was 2. Moreover, in experiment [3], the aggregation suppression score stood at 1.18.
The compound `CC(=O)Nc1ccc(S(=O)(=O)Nc2ccc([N+](=O)[O-])cc2)cc1` yielded a normalised LDH release in experiment [1] of 0.673. Further, the glutamate uptake change in experiment [2] amounted to 20.4%. The compound also returned an inclusion score in experiment [5] of 2. The compound further came in with an aggregation suppression score in experiment [3] of 1.23.
Take `C[N+](C)(C)CCOC(N)=O`: in experiment [1], the normalised LDH release turned out to be 0.399. Moreover, the glutamate uptake change in experiment [2] is -6.66%. Moreover, the inclusion score in experiment [5] was 2. The aggregation suppression score in experiment [3] is 1.67. Besides, the period change in experiment [6] was 0.05 h (inactive). Besides, in experiment [4], the survival was 4.67 (inactive).
Consider `COc1cccc(OC)c1C(=O)N[C@@H]1C(=O)N2[C@@H]1SC(C)(C)[C@@H]2C(=O)O`, for which the glutamate uptake change in experiment [2] is 17.4%. Moreover, the inclusion score in experiment [5] was 2. In experiment [3], the aggregation suppression score was found to be 1.05.
For `O=C(O)CCCCC1CCSS1` (stereo unspecified), the glutamate uptake change in experiment [2] is -7.39%. Further, the inclusion score in experiment [5] was 2. For the same compound, the aggregation suppression score in experiment [3] is 0.186.
In the same order, the values of `CC(=O)NO` are 11.3%, 2 and 1.09.
Regarding `Nc1nccs1`, the glutamate uptake change in experiment [2] came to 28.6%. Also, the inclusion score in experiment [5] worked out at 2. In addition, in experiment [3], the aggregation suppression score stood at 1.04.
Take `Oc1cccc(O)c1`: the glutamate uptake change in experiment [2] worked out at 8.45%. The compound further came in with an inclusion score in experiment [5] of 2. The same compound returned an aggregation suppression score in experiment [3] of 1.13.
In the case of `CCCCCCCCCCCCCCCCCCOCC(O)CO` (stereo unspecified), in experiment [2], the glutamate uptake change is 11.1%. The compound further showed an inclusion score in experiment [5] of 2. The same compound registered an aggregation suppression score in experiment [3] of 0.825.
`Oc1c(Cl)cc(Cl)c(Cl)c1Cc1c(O)c(Cl)cc(Cl)c1Cl`: the normalised LDH release in experiment [1] stood at 0.936. Moreover, the glutamate uptake change in experiment [2] is -31.4%. The compound further yielded an aggregation suppression score in experiment [3] of -0.244.
For the compound `NC(=O)N/N=C/c1ccc([N+](=O)[O-])o1`, the normalised LDH release in experiment [1] was 0.973. Besides, the glutamate uptake change in experiment [2] was found to be 16.7%. In addition, the inclusion score in experiment [5] came out at 2. This compound had an aggregation suppression score in experiment [3] of 0.831. In experiment [4], the survival is 16.2 (inactive).
Consider `Oc1c(Cl)cc(Cl)cc1Sc1cc(Cl)cc(Cl)c1O`, for which the normalised LDH release in experiment [1] is 1.06. The glutamate uptake change in experiment [2] is -39%. Besides, the aggregation suppression score in experiment [3] amounted to 0.0465.
